# Test results as given in ChEMBL document CHEMBL3433997, “St. Jude Leishmania screening dataset” (2016).
# Target: Glucose transporter (Leishmania mexicana) (UniProt O61059)
# Test: ST_JUDE_LEISH: Cytotoxicity at 2uM final concentration against transgenic Leishmania Mexicana promastigotes LmGT2 that are glucose transport deficient and complemented with the L. Mexicana glucose transporter 2. Activity is measured by DNA content using SYBR green in vitro
# Type: functional
row,Compound,inhibition [%]
1,O=C(c1cccc(Cl)c1)N1CCN(c2ccc([N+](=O)[O-])c(NC3CC3)c2)CC1,0.25
2,CCc1c(CCNCCCCCCNCCc2ccc(OC)c(OC)c2C)ccc(OC)c1OC,12.1
3,CN(C)Cc1ccc(-c2ccc(NC(=O)c3ccc4c(=O)n(Cc5ccccc5)cnc4c3)cc2)cc1,63.3
4,CCOc1c(CNCCCCCCNCc2ccc3ccccc3c2OCC)ccc2ccccc12,1.99
5,c1cc(-c2cc3ccc(C4=NCCN4)cc3[nH]2)ccc1C1=NCCN1,0.39
6,CNCCNCc1cccc(-c2ccc(-c3nc4cccc(C)c4[nH]3)cc2)c1,0.95
7,CCc1cccc(OCC2CCCN(c3ccc(C(=O)NC4CC4)cn3)C2)c1 (stereo not given),3.3
8,Cc1cc(N(C)C)nc(Nc2ccc(NC(=O)c3c(F)cccc3Cl)cc2)n1,-0.01
9,CCOC(=O)C1CCN(CCOc2cc(NC(=O)/C=C/c3ccccc3Cl)ccc2Br)CC1,7.58
10,Cc1ccc(NC(=O)Nc2ccc(S(=O)(=O)c3ccc(NC(=O)Nc4ccc(C)c(Cl)c4)cc3)cc2)cc1Cl,1.78
11,c1ccc(Oc2ccc(Nc3nncc4ccccc34)cc2)cc1,-4.56
12,CS(=O)(=O)Nc1cccc(-c2cnc3[nH]cc(-c4ccc(C(=O)O)c(F)c4)c3c2)c1,1.09
13,CCC(Nc1noc(-c2c(-c3ccccc3)noc2C)n1)c1ccccc1 (stereo not given),1.54
14,CCC(C)NC(=O)CN1CN(c2ccccc2)C2(CCN(C(=O)c3ccc(-c4ccccc4)cc3)CC2)C1=O (stereo not given),7.73
15,COc1ccc(CC(=O)Nc2ccc(Nc3nc(C)cc(N(C)C)n3)cc2)cc1,1.53
16,NCC1CCCN1Cc1cccc(-c2ccc(-c3nc4cc(C(F)(F)F)ccc4[nH]3)s2)c1 (stereo not given),0.38
17,O=c1cc(NCC2(CNCc3cn(Cc4ccccc4)c4ccccc34)CCCCC2)[nH]c2ccccc12,5.44
18,CN1CCN(c2ccnc3ccc(NC(=O)Nc4ccc(-c5ccncc5)c(C(F)(F)F)c4)cc23)CC1,10.6
19,Cc1csc2nc(-c3ccccn3)nc(Nc3ccc4ncsc4c3)c12,0.95
20,COc1cc(Nc2ccc3cc(S(=O)(=O)N4CCCCC4C)ccc3n2)cc(OC)c1OC (stereo not given),0.58
21,COc1ccc2nccc([C@@H](O)CN3CCC(NC(=O)Cn4nc(-c5ccc(C(F)(F)F)cc5)ccc4=O)CC3)c2c1,1.3
22,CCOc1cc(CNCCCCCCNCc2cc(OCC)c(OCC)c3ccccc23)c2ccccc2c1OCC,103
23,CC1(C)N=C(N)N=C(N)N1c1cccc(Cl)c1,2.95
24,c1ccc(COc2ccc(Nc3ncnc4cnc(-c5ccc(CNc6cccnc6)o5)cc34)cc2)cc1,0.83
25,CC(C)CC1c2[nH]c3ccccc3c2CCN1C(=O)CCc1ccccc1 (stereo not given),4.41
